# In PubChem BioAssay (NCATS):
# Where “and” joins values, the source holds several entries; their conditions need not be identical. Equal values may be shown once. Inconclusive results are not listed. A number with no mark means an inactive call. Calls of active or inactive are those of the source. The call rests on the fitted dose curve; in most records, active means well fitted curve in the direction sought with a large enough effect; inconclusive means small, poorly fitted or top-dose-only effect, or another doubt; inactive means no such curve, though single readings can be large or run the other way. *1 amine or outer side, *2 acyl side, *3 side chain or, on linkers, in order; H or OH if unused. Where a SMILES comes first, the peptide text is derived from it. Non-standard residues stand in square brackets, D forms with d. Residues, ends and D or L forms follow the SMILES beside them. Bridges are numbered along the chain shown (N, C = ends). Roman numbers before positions name the chains, in order. [ ]: non-standard residue; d: D form. ξ: configuration not given here. Actinocin(9to1) = Cc1c2oc3c(C)ccc(C(=O)[*:1])c3nc-2c(C(=O)[*:2])c(N)c1=O; Orn = NCCC[C@H](N)C(=O)O; ξNMeV = CNC(C(=O)O)C(C)C; ξV = CC(C)C(N)C(=O)O; Sar = CNCC(=O)O
# Assay: qHTS Assay for Identifying Gametocytocidal Compounds (AID 743244);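 on max response: actives lower the fluorescent signal which means gametocytes are killed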
# Details: P. falciparum 3D7 stage III-V gametocytes, alamarBlue, 72 h; max response: hits give low values
# Description: Malaria cases and deaths have dropped 50% in 29 countries since 2000 due to the combined effects of long-lasting insecticidal bednets, indoor residual spraying, and artemisinin-based combination therapies (ACTs). This success has raised hopes for malaria eradication and consequently stimulated interest in developing new reagents that block gametocyte transmission such as novel and safe gametocytocidal drugs. However, previous drug development efforts have focused primarily on the asexual parasites that cause symptoms, but not malaria transmission. Consequently, patients can remain infectious for weeks after the clearance of asexual parasites and clinical symptoms. To be transmitted from person to person via a mosquito, the parasites must switch from asexual to sexual development and produce male and female gametocytes. Malaria gametocytes consist of five stages (I, II, III, IV and V). The late stage gametocytes (III, IV and V) are difficult to be cultured in vitro and the long lifespan of mature gametocytes allows them being transmitted from host to mosquitoes unless they are completely eliminated by gametocytocidal agents. To identify gametocytocidal compounds which are capable of killing late stage P. falciparum gametocytes, a high throughput gametocyte viability assay was employed. This assay uses oxidoreduction indicator, alamarBlue, as a general measure of metabolic activity of gametocytes. Within live cells, the nonfluorescent resazurin is reduced to resorufin, a bright red fluorescence dye. Fluorescence decreases upon treatment of gametocytocidal compounds. P. falciparum gametocyte (3D7 strain) was used in this study.
# The 1536-well gametocycidal viability assay was based on the previous method of Tanaka et al. Stage III-V gametocytes were tested against three compound libraries, including 4265 compounds from NCGC pharmaceutical collection, 400 from Malaria Box library, and 550 from an internal collection of kinase inhibitors. Briefly, 2.5 ul/well incomplete medium was dispensed into each well of 1,536-well plates using the Multidrop Combi followed by 23 nl compound transferring using the NX-TR Pintool (WAKO Scientific Solutions, San Diego, CA). Then, 2.5 ul/well of gametocytes was dispensed with a seeding density of 20,000 cells/well using the Multidrop Combi. The assay plates were incubated for 72 h at 37C with 5% CO2. After addition of 5 ul/well of 2X AlamarBlue dye (Life Technologies, cat. no. DAL1100), the plates were incubated for 24 h at 37C with 5% CO2 and then were read in a fluorescence detection mode (Ex = 525 nm, Em = 598 nm) on a ViewLux plate reader (PerkinElmer).
# On the % scale 0 is the no-effect control and ±100 the full control effect; potency means the concentration at half of the fitted maximal effect.
Compound,max response,Potency
N[C@H](C(=O)O)[C@@H]1CC(Cl)=NO1,8.42%,
CCC1(Cc2ccc(N)cc2)CCC(=O)NC1=O (stereo not given),9.55%,
CC1(C)S[C@@H]2[C@H](NC(=O)C(C(=O)O)c3ccsc3)C(=O)N2[C@H]1C(=O)O (stereo not given in full),10.2%,
CC[C@H]1OC(=O)C[C@@H](O)[C@H](C)[C@@H](O[C@@H]2O[C@H](C)[C@@H](O)[C@H](N(C)C)[C@H]2O)[C@@H](CCN2C[C@H](C)C[C@H](C)C2)C[C@@H](C)C(=O)/C=C/C(C)=C/[C@@H]1CO[C@@H]1O[C@H](C)[C@@H](O)[C@@H](OC)[C@H]1OC,-0.81%,
CN1Cc2c(N)cccc2C(c2ccccc2)C1 (stereo not given),14.6% and -4.23%,
CO[C@H]1C=CO[C@@]2(C)Oc3c(C)c(O)c4c(O)c(c(/C=N/N5CCN(C6CCCC6)CC5)c(O)c4c3C2=O)NC(=O)/C(C)=C\C=C[C@H](C)[C@H](O)[C@@H](C)[C@@H](O)[C@@H](C)[C@H](OC(C)=O)[C@@H]1C,,10 µM (active)
C[C@]12CCC(=O)C=C1CC[C@@H]1[C@@H]2[C@@H](O)C[C@@]2(C)[C@H]1CC[C@]2(O)C(=O)COP(=O)(O)O,-12.2%,
O=CCCCC=O,-1.12%,
Cc1onc(-c2ccccc2)c1C(=O)N[C@@H]1C(=O)N2[C@@H]1SC(C)(C)[C@@H]2C(=O)O,-0.392%,
O=C(O)c1cc(=O)c2c3nc4ccccc4oc-3cc(=O)c2[nH]1,-14.4%,
CC1(C)C(C=C(Cl)Cl)C1C(=O)OCc1cccc(Oc2ccccc2)c1 (stereo not given),-8.09%,
CCCCCCCCCCCCCC[n+]1ccc(C)cc1,,7.94 µM (active)
CNC1CCN(C(Cc2cccc(-c3ccncc3)c2)C(=O)c2sc3c(F)ccc(F)c3c2Cl)CC1 (stereo not given),,9.35 µM (active)
C#C[C@]1(O)CC[C@H]2[C@@H]3CCC4=C/C(=N/O)CC[C@@H]4[C@H]3CC[C@@]21CC,-2.15%,
CC[N+](CC)(CC)CCC(O)(c1ccccc1)C1CCCCC1 (stereo not given),4.48%,
OCCO[C@@H]1[C@@H](O)[C@H](O)[C@@H](CO)O[C@@H]1O,18.7%,
CCCCCCCC(=O)O,10%,
CN1C(=O)CN2CCc3ccccc3C2c2cc(Cl)ccc21 (stereo not given),0.102%,
O=C(Nc1ccc(Br)cc1)c1cc(Br)c(Br)s1,1.98%,
CC(C)C[C@@H]1NC(=O)[C@H](CCCN)NC(=O)[C@H](C(C)C)NC(=O)[C@@H]2CCCN2C(=O)[C@@H](Cc2ccccc2)NC(=O)[C@H](CC(C)C)NC(=O)[C@H](CCCN)NC(=O)[C@H](C(C)C)NC(=O)[C@@H]2CCCN2C(=O)[C@@H](Cc2ccccc2)NC1=O (cyclo(V[Orn]L[dF]PV[Orn]L[dF]P)),,2.24 µM (active)

Compound,max response,Potency
O=C1C(=O)c2ncccc2-c2cccnc21,,0.148 µM (active)
C/C1=C2N=C(/C=C3N=C(/C(C)=C4\[N-][C@@](C)([C@@H]5N=C1[C@](C)(CCC(=O)NCC(C)OP(=O)(O)O[C@H]1[C@@H](O)[C@@H](n6cnc7cc(C)c(C)cc76)O[C@@H]1CO)[C@H]5CC(N)=O)[C@@](C)(CC(N)=O)[C@@H]4CCC(N)=O)[C@@](C)(CC(N)=O)[C@@H]\3CCC(N)=O)C(C)(C)[C@@H]/2CCC(N)=O.CC(=O)O.[Co] (stereo not given in full),,20 µM (active)
CCC(=O)OCC(=O)[C@@]1(OC(=O)CC)[C@H](C)C[C@H]2[C@H]3[C@H]([C@@H](O)C[C@@]21C)[C@@]1(C)C=CC(=O)C=C1C[C@H]3Cl,-4.51%,
CNC(C)[C@@H]1CC[C@@H](N)[C@@H](O[C@H]2[C@H](O)[C@@H](O[C@H]3OC[C@](C)(O)[C@H](NC)[C@H]3O)[C@H](N)C[C@@H]2N)O1 (stereo not given in full),5.9%,
Nc1c(N=Nc2ccc(-c3ccc(N=Nc4cc(S(=O)(=O)O)c5ccccc5c4N)cc3)cc2)cc(S(=O)(=O)O)c2ccccc12,13.5%,
O=C(O)CCC(=O)C(=O)O,11.5%,
COC(=O)[C@H]1[C@H]2C[C@@H]3c4[nH]c5ccccc5c4CCN3C[C@H]2C[C@@H](OC(=O)c2cc(OC)c(OC)c(OC)c2)[C@@H]1OC,,8.91 µM (active)
CC(C)(C)C(=O)OCOC(=O)[C@@H]1N2C(=O)[C@@H](N=CN3CCCCCC3)[C@H]2SC1(C)C,2.95%,
CCCCCCCC/C=C\CCCCCCCC(=O)O,5.58%,
CC[C@H]1OC(=O)[C@H](C)[C@@H](O[C@H]2C[C@@](C)(OC)[C@@H](O)[C@H](C)O2)[C@H](C)[C@@H](O[C@@H]2O[C@H](C)C[C@H](N(C)C)[C@H]2O)[C@](C)(O)C[C@@H](C)/C(=N\OCOCCOC)[C@H](C)[C@@H](O)[C@]1(C)O,-7.41% and 9.46%,
CCCCCCCCCCCCCCCCCCOP(=O)([O-])OC1CC[N+](C)(C)CC1,13.1%,
COCC(=O)Nc1cc(Sc2ccccc2)ccc1N=C(NC(=O)OC)NC(=O)OC,-1.05%,
OC[C@H]1O[C@@H](n2cnc3c2NC=NC[C@H]3O)C[C@@H]1O,-6.17%,
CC1(C)O[C@@H]2C[C@H]3[C@@H]4CCC5=CC(=O)C=C[C@]5(C)[C@H]4[C@@H](O)C[C@]3(C)[C@]2(C(=O)CO)O1,-15.3%,
CC(=O)Oc1c(C)cc(OCC(O)CNC(C)C)c(C)c1C (stereo not given),,15.8 µM (active)
CC(C(=O)O)c1ccc(N2Cc3ccccc3C2=O)cc1 (stereo not given),8.38%,
"Cc1c2oc3c(C)ccc(C(=O)N[C@@H]4C(=O)NC(C(C)C)C(=O)N5CCC[C@H]5C(=O)N(C)CC(=O)N(C)C(C(C)C)C(=O)O[C@@H]4C)c3nc-2c(C(=O)N[C@@H]2C(=O)NC(C(C)C)C(=O)N3CCC[C@H]3C(=O)N(C)CC(=O)N(C)C(C(C)C)C(=O)O[C@@H]2C)c(N)c1=O (stereo not given in full) (I: T[ξV]P[Sar][ξNMeV] / II: T[ξV]P[Sar][ξNMeV]; ester I:1-I:C, II:1-II:C; linker I:N-II:N via Actinocin(9to1))",,0.0132 µM (active)
CC(=O)OCC(=O)[C@@]1(O)CC[C@H]2[C@@H]3C[C@H](C)C4=CC(=O)C=C[C@]4(C)[C@H]3[C@@H](O)C[C@@]21C,-1.15%,
C=CCSSSCC=C,-8.99%,
O=c1cc(C2=CC=CC3Sc4ccccc4SC23)oc(N2CCOCC2)c1 (stereo not given),-19.3%,
